Several values for one entry are separate records, joined by “and”; a condition that tells them apart may be missing. Equal entries are not always repeated. Hit rate of the full screen: of about 5,500 compounds, about 2,000 (36%) were called active. Inconclusive results (about 18%) are left out. Rule as the data show it: active = normalized growth mostly below about 0.91 (no sharp cut-off); inconclusive = no clear call, values can overlap the other calls; inactive = mostly above about 0.92. Some of the results follow.
Assay: chemical genetic growth profiling, strain panel (AID 1159580);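 also: tested at 20 µM; growth read once vehicle control cultures reached saturation at 30 °C; 1 = growth at the plate median or of vehicle wells; lower values mean less growth of the strain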
Settings: S. cerevisiae deletion strains, growth OD

Measured: normalized growth

O=C(O)CCCCC1SCC2NC(=O)NC21 (stereo not drawn)
inactive: locus YAL013W, strain DEP1, hits give low values 1.02 | locus YAL021C, strain ccr4, hits give low values 0.999 | locus YAL026C, strain drs2, hits give low values 0.994 | locus YAL030W, strain snc1, hits give low values 0.995 | locus YBL061C, strain skt5, hits give low values 0.989 | locus YBR009C, strain hhf1, hits give low values 0.997 | locus YBR021W, strain FUR4, hits give low values 0.977 | locus YBR023C, strain chs3, hits give low values 0.979 | locus YBR171W, strain sec66, hits give low values 0.996 | locus YBR229C, strain ROT2, hits give low values 1 | locus YBR231C, strain swc5, hits give low values 0.998 | locus YBR279W, strain paf1, hits give low values 0.997 | locus YCL011C, strain gbp2, hits give low values 0.995 | locus YCL016C, strain dcc1, hits give low values 0.995 | locus YCL029C, strain bik1, hits give low values 0.998 | locus YCL061C, strain MRC1, hits give low values 1 | locus YCL069W, strain vba3, hits give low values 0.97 | locus YCR088W, strain abp1, hits give low values 0.981 | locus YDL005C, strain med2, hits give low values 0.98 | locus YDL035C, strain GPR1, hits give low values 0.996 | locus YDL040C, strain nat1, hits give low values 1 | locus YDL074C, strain BRE1, hits give low values 1.01 | locus YDL101C, strain DUN1, hits give low values 0.989 | locus YDL134C, strain PPH21, hits give low values 1 | locus YDL185W, strain tfp1, hits give low values 0.997 | locus YDL192W, strain arf1, hits give low values 1.01 | locus YDR001C, strain nth1, hits give low values 0.985 | locus YDR069C, strain doa4, hits give low values 0.973 | locus YDR101C, strain arx1, hits give low values 0.98 | locus YDR137W, strain rgp1, hits give low values 0.983 | locus YDR150W, strain NUM1, hits give low values 1.02 | locus YDR159W, strain sac3, hits give low values 1.02 | locus YDR162C, strain NBP2, hits give low values 1.01 | locus YDR195W, strain ref2 1.01 | locus YDR297W, strain sur2, hits give low values 0.996 | locus YDR318W, strain mcm21, hits give low values 1 | locus YDR334W, strain swr1, hits give low values 0.984 | locus YDR335W, strain msn5, hits give low values 0.986 | locus YDR388W, hits give low values 1 | locus YDR392W, strain spt3, hits give low values 0.996 | locus YDR502C, strain sam2, hits give low values 0.994 | locus YEL003W, strain gim4, hits give low values 0.984 | locus YEL037C, strain rad23, hits give low values 0.992 | locus YEL061C, strain CIN8 (second series), hits give low values 1 | locus YEL061C, strain CIN8, hits give low values 1.02 | locus YER015W, strain faa2, hits give low values 0.979 | locus YER016W, strain bim1, hits give low values 0.988 | locus YER110C, hits give low values 1 | locus YER111C, strain swi4, hits give low values 1 | locus YER155C, strain BEM2 (second series), hits give low values 0.985 | locus YER155C, strain BEM2, hits give low values 0.999 | locus YER167W, strain BCK2, hits give low values 1 | locus YFR010W, strain ubp6, hits give low values 0.995 | locus YGL078C, strain dbp3, hits give low values 0.99 | locus YGL086W, strain mad1, hits give low values 0.993 | locus YGL167C, strain pmr1, hits give low values 0.99 | locus YGL173C, strain kem1, hits give low values 0.985 | locus YGL227W, strain vid30, hits give low values 1 | locus YGL240W, strain doc1, hits give low values 0.985 | locus YGL248W, strain PDE1, hits give low values 1 | locus YGL253W, strain hxk2, hits give low values 0.985 | locus YGR078C, strain PAC10, hits give low values 1.05 | locus YGR135W, strain pre9, hits give low values 0.999 | locus YGR252W, strain gcn5, hits give low values 0.944 | locus YHR013C, strain ard1, hits give low values 0.988 | locus YHR027C, strain rpn1, hits give low values 0.989 | locus YHR030C, strain SLT2, hits give low values 1.02 and 1.01 | locus YHR079C, strain IRE1 (second series), hits give low values 1.02 | locus YHR079C, strain IRE1, hits give low values 1.01 | locus YHR094C, strain hxt1, hits give low values 1 | locus YHR129C, strain ARP1, hits give low values 1.01 | locus YHR142W, strain chs7, hits give low values 0.982 | locus YHR200W, strain rpn10, hits give low values 0.996 | locus YIL066C, strain RNR3, hits give low values 1.01 | locus YIL073C, strain SPO22, hits give low values 1.02 | locus YIL125W, strain kgd1, hits give low values 0.987 | locus YIR030C, strain dcg1, hits give low values 1.01 | locus YJL092W, strain hpr5, hits give low values 0.986 | locus YJL095W, strain BCK1 (second series), hits give low values 0.998 | locus YJL095W, strain BCK1, hits give low values 1.02 and 1 | locus YJL115W, strain asf1, hits give low values 0.996 | locus YJL129C, strain trk1, hits give low values 0.954 | locus YJL134W, strain LCB3, hits give low values 1.01 | locus YJL154C, strain vps35, hits give low values 0.994 | locus YJL164C, strain tpk1, hits give low values 1 | locus YJL166W, strain qcr8, hits give low values 0.965 | locus YJL168C, strain set2, hits give low values 0.993 | locus YJL187C, strain SWE1 (second series), hits give low values 1

Reference: PubChem BioAssay AID1159580 (chemical genetic matrix, 2015)
